# Measurements as given in PubChem BioAssay (Tox21).
# Results filed as inconclusive are left out. Unmarked numbers belong to inactive results. Calls follow the shape of the full dose curve.
# Molecular target: 5-hydroxytryptamine receptor 2A (Homo sapiens) (UniProt P28223)
# Test: 5-hydroxytryptamine receptor 2A (HTR2A) small molecule agonists, cell-based qHTS assay (AID 1963587); also: nearly all actives have a fitted effect of over 30% in size
# Settings: HTR2A-CHO cells, calcium flux fluorescence, agonist mode; series mostly up to 76.8 µM; activation: at the top concentration
# Excerpt: National Center for Advancing Translational Sciences [NCATS]
# Division of Preclinical Innovation [DPI]
# U.S. Environmental Protection Agency [EPA]
# National Institutes of Environmental Health Sciences [NIEHS]
# National Toxicology Program [NTP]
# U.S. Food and Drug Administration [FDA]
# The HTR2A receptor is a subtype of the 5-HT2 receptor that belongs to the serotonin receptor family and is a G protein-coupled receptor (GPCR). The HTR2A-CHO cell line stably expressing human 5-hydroxytryptamine receptor 2A (HTR2A) can be used for screening agonists of interactions between 5-HT2 and its ligands. The HTR2A-CHO calcium flux assay is a homogeneous fluorescence-based assay for detecting the intracellular calcium level using FDSS kinetic plate reader system.
# HTR2A-CHO cells were dispensed at 2000 cells/3uL/well in 1536-well black-clear bottom plates using a Multidrop Dispenser. After the assay plates were incubated at a 37 C/5% CO2 incubator for 18 h, 3 uL of Dye Loading Buffer was transferred to the assay plate by a Flying Reagent Dispenser. The assay plates were incubated at 37 C for 1h. For agonist mode, 23 nL of compounds dissolved in DMSO, positive controls or DMSO only was transferred to the assay plate by a pin tool. The fluorescence intensity in the plates was measured using FDSS 7000EX kinetic plate reader for 2 min at 1 sec intervals.
# % is scaled to controls: 0 for no effect and ±100 for the full control effect.
# Sequence of 5-hydroxytryptamine receptor 2A (Homo sapiens) (P28223 whole entry, looked up): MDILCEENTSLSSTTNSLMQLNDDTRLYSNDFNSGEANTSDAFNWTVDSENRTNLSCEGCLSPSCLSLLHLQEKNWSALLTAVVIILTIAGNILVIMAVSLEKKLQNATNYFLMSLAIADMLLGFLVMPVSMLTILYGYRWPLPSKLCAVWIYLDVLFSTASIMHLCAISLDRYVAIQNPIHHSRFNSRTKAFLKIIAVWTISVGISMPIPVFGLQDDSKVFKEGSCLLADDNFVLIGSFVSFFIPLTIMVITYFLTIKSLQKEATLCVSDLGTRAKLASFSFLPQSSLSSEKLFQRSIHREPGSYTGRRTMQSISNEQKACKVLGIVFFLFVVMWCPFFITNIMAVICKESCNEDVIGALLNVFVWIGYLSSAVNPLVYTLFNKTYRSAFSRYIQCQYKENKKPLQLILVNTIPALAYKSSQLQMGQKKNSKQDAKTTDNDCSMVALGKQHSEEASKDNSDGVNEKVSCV
row,Structure (SMILES),activation
1,COc1ccc(-n2nc(CCC(=O)N(C)O)cc2-c2ccc(Cl)cc2)cc1,5.61% [at 35.6 µM]
2,COC(=O)c1c(C)cc(O)c(C)c1O,-0.879%
3,Cn1c(=O)[nH]c2ncn(C)c2c1=O,-1.85%
4,CNC(=O)c1ccccc1Sc1ccc2c(/C=C/c3ccccn3)n[nH]c2c1,0.361% [at 35.6 µM]
5,Nc1ccc(C(=O)N2CC3CC(CN(Cc4ccccc4)C3)C2)cc1,2.22% [at 35.6 µM]
6,CCCCCCCCCCCCCOP(=O)(O)O,-5.67%
7,CCCCCCC/C=C/C=O,-10.6%
8,CC(=O)Nc1cc(S(=O)(=O)O)cc2cc(S(=O)(=O)O)c(N=Nc3ccccc3)c(O)c12,-0.515%
9,Cc1cc(N)c2cc(NC(=O)Nc3ccc4nc(C)cc(N)c4c3)ccc2n1,5.34% [at 35.6 µM]
10,NC(CS)C(=O)O (stereo not given),4.46% [at 35.6 µM]
11,C/C=C/C(=O)OCC(C)C,2.52%
12,C=C(C)C(=O)OCC1CCCO1 (stereo not given),-3.99%
13,OCC(CBr)(CBr)CBr,-1.87%
14,O=C(Nc1ccc2c(O)c(N=Nc3ccc(N=Nc4ccc(S(=O)(=O)O)cc4)cc3)c(S(=O)(=O)O)cc2c1)c1ccccc1,-1.98%
15,Nc1nc(N)c(-c2ccccc2)s1,0.985% [at 35.6 µM]
16,CCCCCCOC(=O)CCCCC(=O)OCCCCCC,-0.918%
17,Oc1ccc(C(O)CNCCCCCCNCC(O)c2ccc(O)c(O)c2)cc1O (stereo not given),5.08% [at 35.6 µM]
18,CC(CC(C)(C)C)CC(C)(C)CC(C)(C)C (stereo not given),-1.92% [at 35.6 µM]
19,CC(C)(C)N(CCO)CCO,2.39%
20,O=C1c2ccccc2C(=O)c2cc(Cl)ccc21,-2.59% [at 7.02 µM]

row,Structure (SMILES),activation
1,OCC(F)(F)F,-0.725%
2,CCCCCCCC/C=C\CCCCCCCCCCCC(=O)O,-0.298%
3,Nc1cc([N+](=O)[O-])cc(Cl)c1O,-0.91%
4,CCCCCCCC(C)=O,-0.0729%
5,CCCC(=O)O[C@]1(C(=O)CC)CC[C@H]2[C@@H]3CCC4=CC(=O)CC[C@]4(C)[C@H]3[C@@H](O)C[C@@]21C,4.82% [at 35.6 µM]
6,SC1CCCCC1,-0.126%
7,O=C(O)c1cccc(N(Cc2cccnc2)c2ccc(OC(F)F)c(OC(F)F)c2)c1,-18.1%
8,CCC1CO1 (stereo not given),-0.0715%
9,CCCCCCCCC=O,-4.72%
10,CC(C)CCCC(C)NCCC(C)C (stereo not given),1.21% [at 35.6 µM]
11,CC(C)COC(=O)COc1cc(Cl)c(Cl)cc1Cl,-1.84%
12,C/C=C/C(=O)CC,-1.41% [at 15.9 µM]
13,CC1(C)S[C@@H]2[C@H](NC(=O)C(c3ccccc3)S(=O)(=O)O)C(=O)N2[C@H]1C(=O)O (stereo not given in full),2.16% [at 35.6 µM]
14,CCC(CC)C(=O)O,0.02%
15,Nc1ccc(S(=O)(=O)Nc2ccccn2)cc1,-0.305% [at 35.6 µM]
16,Cc1cccc(C)c1NC(=O)CN1CCCC1,3.9% [at 35.6 µM]
17,O=C(O)c1cccc(C(=O)O)c1C(=O)O,1.47%
18,COc1ccccc1N1CCN(CCCNc2cc(=O)n(C)c(=O)n2C)CC1,9.36% [at 35.6 µM]
19,O=[N+]([O-])c1c(Cl)cc(Cl)cc1Cl,-0.474%
20,O=S(=O)(c1ccccc1)c1ccc(Cl)cc1,-4.44%
